According to publication PMC7862700, “An all-to-all approach to the identification of sequence-specific readers for epigenetic DNA modifications on cytosine”:

Assays:
Test in all cases: DAPPL (digital affinity profiling via proximity ligation, sequencing); 10 mM Tris-HCl pH 7.5, 50 mM NaCl, 1 mM DTT, 4% glycerol, room temperature, 30 min; GST-TFs on glutathione beads, 16-mer random dsDNA library, 0.1% formaldehyde crosslink after washing; high values mean tight binding
ETV5 = ETV5 (Homo sapiens, UniProt P41161 1-510); conditions: protein: recombinant; tags: N-terminal GST; dsDNA, one strand shown
Chain of ETV5 (P41161 whole entry, the tested form may be a part): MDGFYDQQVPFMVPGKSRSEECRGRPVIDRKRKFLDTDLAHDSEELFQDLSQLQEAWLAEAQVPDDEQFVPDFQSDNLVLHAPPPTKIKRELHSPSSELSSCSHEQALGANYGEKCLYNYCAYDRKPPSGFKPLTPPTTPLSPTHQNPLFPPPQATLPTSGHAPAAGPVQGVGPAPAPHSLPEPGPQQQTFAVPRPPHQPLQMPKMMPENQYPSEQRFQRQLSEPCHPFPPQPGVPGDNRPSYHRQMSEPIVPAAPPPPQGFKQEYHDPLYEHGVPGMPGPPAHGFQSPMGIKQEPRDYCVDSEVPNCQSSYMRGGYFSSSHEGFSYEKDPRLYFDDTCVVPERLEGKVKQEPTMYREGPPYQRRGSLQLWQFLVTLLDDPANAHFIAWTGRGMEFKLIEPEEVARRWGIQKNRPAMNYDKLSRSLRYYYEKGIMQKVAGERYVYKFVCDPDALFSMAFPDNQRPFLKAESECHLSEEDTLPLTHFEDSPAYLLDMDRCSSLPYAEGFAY
Procedure, shortened: (§1)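 In yeast, human transcription factors were expressed with a GST fusion, then pulled down on glutathione beads and given DNA barcodes. Pooled with a tag-only sample, they were exposed to 200 nmole of a 16-mer random double-stranded DNA library (Tris/NaCl/DTT/glycerol buffer, room temperature, 30 min), washed, crosslinked with 0.1% formaldehyde, proximity-ligated using BsaI/T4 ligase for 1 h at 37 °C, PCR-amplified and read on an Illumina NextSeq500. Each hexamer's frequency of reads for a factor, divided by the matching frequency for the tag-only sample, gives the binding signal.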

HSF1 = HSF1 (Homo sapiens, UniProt Q00613 1-529); conditions: protein: recombinant; tags: N-terminal GST; chain copies: 3; dsDNA, one strand shown
Chain of HSF1 (Q00613 whole entry): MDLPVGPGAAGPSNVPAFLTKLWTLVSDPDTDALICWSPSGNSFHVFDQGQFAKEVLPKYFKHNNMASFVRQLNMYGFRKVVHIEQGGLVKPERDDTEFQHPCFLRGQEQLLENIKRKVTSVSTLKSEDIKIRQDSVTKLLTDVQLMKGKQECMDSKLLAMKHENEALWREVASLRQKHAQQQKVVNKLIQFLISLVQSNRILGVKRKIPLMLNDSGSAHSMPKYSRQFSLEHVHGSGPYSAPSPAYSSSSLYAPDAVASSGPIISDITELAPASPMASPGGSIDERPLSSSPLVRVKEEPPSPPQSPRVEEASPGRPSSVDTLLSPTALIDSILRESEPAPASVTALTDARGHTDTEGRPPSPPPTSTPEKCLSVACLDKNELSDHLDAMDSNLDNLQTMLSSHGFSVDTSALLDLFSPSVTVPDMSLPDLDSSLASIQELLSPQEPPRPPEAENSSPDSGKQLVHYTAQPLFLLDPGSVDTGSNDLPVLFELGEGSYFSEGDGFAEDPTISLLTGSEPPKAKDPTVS
Procedure, shortened: as §1

SPIC = target: T1, SPIC (Homo sapiens, UniProt Q8N5J4 1-248); conditions: protein: recombinant; tags: N-terminal GST; dsDNA, one strand shown
T1 sequence: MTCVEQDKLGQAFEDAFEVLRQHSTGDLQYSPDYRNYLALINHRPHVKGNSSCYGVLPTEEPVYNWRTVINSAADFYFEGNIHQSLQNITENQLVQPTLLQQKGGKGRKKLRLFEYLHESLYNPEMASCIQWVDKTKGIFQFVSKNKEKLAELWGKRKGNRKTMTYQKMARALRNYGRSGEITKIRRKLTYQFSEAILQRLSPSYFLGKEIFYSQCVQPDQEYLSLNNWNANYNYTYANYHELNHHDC
Procedure, shortened: as §1

ELF4 = ELF4 (Homo sapiens, UniProt Q99607 1-663); conditions: protein: recombinant; tags: N-terminal GST; dsDNA, one strand shown
Chain of ELF4 (Q99607 whole entry): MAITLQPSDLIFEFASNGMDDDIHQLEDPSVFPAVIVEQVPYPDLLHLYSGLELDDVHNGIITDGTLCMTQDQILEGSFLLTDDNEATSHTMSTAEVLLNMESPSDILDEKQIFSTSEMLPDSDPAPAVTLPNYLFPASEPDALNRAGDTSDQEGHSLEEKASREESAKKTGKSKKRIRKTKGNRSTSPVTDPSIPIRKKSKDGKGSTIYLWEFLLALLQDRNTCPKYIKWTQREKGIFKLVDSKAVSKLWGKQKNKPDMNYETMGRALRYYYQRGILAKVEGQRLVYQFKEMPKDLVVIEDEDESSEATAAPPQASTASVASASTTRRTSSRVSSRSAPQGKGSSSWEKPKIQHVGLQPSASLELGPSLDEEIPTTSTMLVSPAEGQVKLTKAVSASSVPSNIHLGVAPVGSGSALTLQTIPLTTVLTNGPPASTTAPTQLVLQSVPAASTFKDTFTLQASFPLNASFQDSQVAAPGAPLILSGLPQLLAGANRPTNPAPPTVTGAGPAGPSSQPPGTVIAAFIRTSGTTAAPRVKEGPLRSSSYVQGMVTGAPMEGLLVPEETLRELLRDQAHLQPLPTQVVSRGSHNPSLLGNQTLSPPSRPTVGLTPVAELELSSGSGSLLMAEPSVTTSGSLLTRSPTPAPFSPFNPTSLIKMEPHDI
Procedure, shortened: as §1

ELF3 = target: T2, ELF3 (Homo sapiens, UniProt P78545 1-371); conditions: protein: recombinant; tags: N-terminal GST; dsDNA, one strand shown
T2 sequence: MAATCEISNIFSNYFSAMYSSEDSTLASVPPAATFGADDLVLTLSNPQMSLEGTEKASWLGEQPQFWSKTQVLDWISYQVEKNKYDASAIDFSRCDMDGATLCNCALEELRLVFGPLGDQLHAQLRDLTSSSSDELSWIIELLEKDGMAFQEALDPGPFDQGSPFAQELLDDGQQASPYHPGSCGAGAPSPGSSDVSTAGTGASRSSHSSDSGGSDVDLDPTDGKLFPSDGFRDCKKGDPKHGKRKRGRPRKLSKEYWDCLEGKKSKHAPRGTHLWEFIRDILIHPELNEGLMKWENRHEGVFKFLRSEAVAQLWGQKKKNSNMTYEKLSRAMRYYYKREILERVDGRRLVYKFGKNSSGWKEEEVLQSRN
Procedure, shortened: as §1

CRX = CRX (Homo sapiens, UniProt O43186 1-299); conditions: protein: recombinant; tags: N-terminal GST; dsDNA, one strand shown
Chain of CRX (O43186 whole entry): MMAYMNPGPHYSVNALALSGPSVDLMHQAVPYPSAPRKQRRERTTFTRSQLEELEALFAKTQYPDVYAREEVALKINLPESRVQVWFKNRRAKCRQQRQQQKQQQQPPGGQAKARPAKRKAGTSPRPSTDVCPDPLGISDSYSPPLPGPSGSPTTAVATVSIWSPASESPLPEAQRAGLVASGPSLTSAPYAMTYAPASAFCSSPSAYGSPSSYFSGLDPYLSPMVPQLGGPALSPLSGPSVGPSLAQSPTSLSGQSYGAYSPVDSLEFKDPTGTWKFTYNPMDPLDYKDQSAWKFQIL
Procedure, shortened: as §1

ETV1 = ETV1 (Homo sapiens, UniProt P50549 1-477); conditions: protein: recombinant; tags: N-terminal GST; dsDNA, one strand shown
Chain of ETV1 (P50549 whole entry): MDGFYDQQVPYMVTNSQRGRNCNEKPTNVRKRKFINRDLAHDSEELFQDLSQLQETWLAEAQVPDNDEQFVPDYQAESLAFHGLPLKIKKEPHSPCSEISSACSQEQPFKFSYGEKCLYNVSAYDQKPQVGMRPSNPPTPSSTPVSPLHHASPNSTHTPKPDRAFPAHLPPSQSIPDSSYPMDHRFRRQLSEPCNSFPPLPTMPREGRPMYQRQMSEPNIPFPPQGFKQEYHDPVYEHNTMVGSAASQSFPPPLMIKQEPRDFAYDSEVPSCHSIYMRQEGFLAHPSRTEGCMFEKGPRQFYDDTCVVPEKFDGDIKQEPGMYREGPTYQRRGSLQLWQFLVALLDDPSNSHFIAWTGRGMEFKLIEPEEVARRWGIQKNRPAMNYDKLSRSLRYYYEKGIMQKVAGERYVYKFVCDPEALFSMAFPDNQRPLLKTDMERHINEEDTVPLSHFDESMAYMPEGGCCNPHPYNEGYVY
Procedure, shortened: as §1

ERF = target: T3, ERF (Homo sapiens, UniProt P50548 1-548); conditions: protein: recombinant; tags: N-terminal GST; dsDNA, one strand shown
T3 sequence: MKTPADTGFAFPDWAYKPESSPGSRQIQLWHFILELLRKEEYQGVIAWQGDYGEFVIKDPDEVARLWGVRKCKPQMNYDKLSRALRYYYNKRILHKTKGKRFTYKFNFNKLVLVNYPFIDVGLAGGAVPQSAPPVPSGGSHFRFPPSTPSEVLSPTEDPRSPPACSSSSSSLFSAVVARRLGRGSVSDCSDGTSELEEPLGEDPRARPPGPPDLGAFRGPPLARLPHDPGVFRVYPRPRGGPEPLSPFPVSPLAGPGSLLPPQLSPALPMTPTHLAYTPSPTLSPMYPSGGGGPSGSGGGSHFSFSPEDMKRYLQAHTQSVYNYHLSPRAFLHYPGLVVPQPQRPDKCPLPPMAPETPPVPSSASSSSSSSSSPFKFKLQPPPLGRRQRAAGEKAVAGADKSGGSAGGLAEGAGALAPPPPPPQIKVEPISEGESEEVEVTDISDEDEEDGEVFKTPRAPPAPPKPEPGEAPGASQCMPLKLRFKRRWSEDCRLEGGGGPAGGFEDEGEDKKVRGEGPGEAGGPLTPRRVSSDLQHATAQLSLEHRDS
Procedure, shortened: as §1

ETV3L = target: T4, ETV3L (Homo sapiens, UniProt Q6ZN32 1-361); conditions: protein: recombinant; tags: N-terminal GST; dsDNA, one strand shown
T4 sequence: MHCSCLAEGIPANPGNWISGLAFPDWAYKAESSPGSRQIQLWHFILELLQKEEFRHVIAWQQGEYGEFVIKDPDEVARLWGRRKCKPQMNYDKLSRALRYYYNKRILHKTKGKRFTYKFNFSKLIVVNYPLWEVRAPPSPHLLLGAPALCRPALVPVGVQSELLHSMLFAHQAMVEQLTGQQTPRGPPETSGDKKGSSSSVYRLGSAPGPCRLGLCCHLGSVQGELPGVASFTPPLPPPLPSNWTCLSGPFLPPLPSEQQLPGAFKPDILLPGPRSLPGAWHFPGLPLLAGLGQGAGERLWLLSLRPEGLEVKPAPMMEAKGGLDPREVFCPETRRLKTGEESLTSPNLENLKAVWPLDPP
Procedure, shortened: as §1

ETS2 = target: T5, ETS2 (Homo sapiens, UniProt P15036 1-469); conditions: protein: recombinant; tags: N-terminal GST; dsDNA, one strand shown
T5 sequence: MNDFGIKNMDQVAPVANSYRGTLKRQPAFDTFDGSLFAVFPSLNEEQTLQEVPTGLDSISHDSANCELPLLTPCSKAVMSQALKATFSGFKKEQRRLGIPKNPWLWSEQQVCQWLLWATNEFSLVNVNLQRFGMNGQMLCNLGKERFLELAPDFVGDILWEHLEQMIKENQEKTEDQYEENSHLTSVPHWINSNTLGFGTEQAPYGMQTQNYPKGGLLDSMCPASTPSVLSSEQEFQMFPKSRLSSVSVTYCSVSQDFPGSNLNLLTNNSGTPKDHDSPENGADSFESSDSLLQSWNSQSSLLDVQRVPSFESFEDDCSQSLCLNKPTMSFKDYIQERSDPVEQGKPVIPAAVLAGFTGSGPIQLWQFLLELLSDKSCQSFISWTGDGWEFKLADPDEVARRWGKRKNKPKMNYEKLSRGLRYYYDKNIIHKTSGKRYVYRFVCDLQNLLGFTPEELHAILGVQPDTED
Procedure, shortened: as §1

ELF5 = target: T6, ELF5 (Homo sapiens, UniProt Q9UKW6-2 1-255); conditions: protein: recombinant; tags: N-terminal GST; dsDNA, one strand shown
T6 sequence: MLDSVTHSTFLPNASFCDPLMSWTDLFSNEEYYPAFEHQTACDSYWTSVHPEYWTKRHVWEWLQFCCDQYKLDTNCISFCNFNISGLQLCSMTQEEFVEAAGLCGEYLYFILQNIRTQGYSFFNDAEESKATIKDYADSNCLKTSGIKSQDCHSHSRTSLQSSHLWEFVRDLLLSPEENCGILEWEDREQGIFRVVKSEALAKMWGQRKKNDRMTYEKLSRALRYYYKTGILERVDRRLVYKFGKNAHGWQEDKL
Procedure, shortened: as §1

ETV3 = target: T7, ETV3 (Homo sapiens, UniProt P41162-2 1-143); conditions: protein: recombinant; tags: N-terminal GST; dsDNA, one strand shown
T7 sequence: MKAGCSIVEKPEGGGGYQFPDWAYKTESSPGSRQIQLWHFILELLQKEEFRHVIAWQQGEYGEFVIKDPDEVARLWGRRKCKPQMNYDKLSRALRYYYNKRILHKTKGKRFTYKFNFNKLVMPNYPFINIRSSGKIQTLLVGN
Procedure, shortened: as §1

ETV6 = ETV6 (Homo sapiens, UniProt P41212 1-452); conditions: protein: recombinant; tags: N-terminal GST; dsDNA, one strand shown
Chain of ETV6 (P41212 whole entry): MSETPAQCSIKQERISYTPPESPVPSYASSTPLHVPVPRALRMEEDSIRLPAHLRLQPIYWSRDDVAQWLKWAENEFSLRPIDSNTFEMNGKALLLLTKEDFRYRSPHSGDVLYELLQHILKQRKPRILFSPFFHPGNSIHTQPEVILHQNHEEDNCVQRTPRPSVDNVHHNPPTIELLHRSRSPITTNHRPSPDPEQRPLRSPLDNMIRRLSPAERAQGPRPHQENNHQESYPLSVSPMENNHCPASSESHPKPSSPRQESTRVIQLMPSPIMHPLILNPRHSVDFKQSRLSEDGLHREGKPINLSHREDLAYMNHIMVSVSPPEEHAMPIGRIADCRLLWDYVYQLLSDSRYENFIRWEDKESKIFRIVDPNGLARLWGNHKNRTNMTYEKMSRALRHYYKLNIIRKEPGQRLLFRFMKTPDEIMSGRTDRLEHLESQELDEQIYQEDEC
Procedure, shortened: as §1

In the case of TAGTCT, the binding signal (ETV5) is reported as 1.01 fold enrichment (6-mer frequency, TF over GST control), the binding signal (HSF1) is reported as 1.4 fold enrichment (6-mer frequency, TF over GST control) and the binding signal (SPIC) is reported as 1.05 fold enrichment (6-mer frequency, TF over GST control). The binding signal (ELF4) was 1.03 fold enrichment (6-mer frequency, TF over GST control), the binding signal (ELF3) was 1.14 fold enrichment (6-mer frequency, TF over GST control) and the binding signal (CRX) was 1.4 fold enrichment (6-mer frequency, TF over GST control). The binding signal (ETV1) was 1.01 fold enrichment (6-mer frequency, TF over GST control), the binding signal (ERF) was 1.17 fold enrichment (6-mer frequency, TF over GST control) and the binding signal (ETV3L) was 1.04 fold enrichment (6-mer frequency, TF over GST control). The binding signal (ETS2) was 1.09 fold enrichment (6-mer frequency, TF over GST control), the binding signal (ELF5) was 1.04 fold enrichment (6-mer frequency, TF over GST control) and the binding signal (ETV3) was 1.12 fold enrichment (6-mer frequency, TF over GST control). The binding signal (ETV6) was 1.02 fold enrichment (6-mer frequency, TF over GST control).
